39 molecules from PubChem BioAssay AID504321 (NMMLSC, 2011) can be followed below.

Several values for one entry are separate records, joined by “and”; a condition that tells them apart may be missing. Identical values can stand only once. Activity calls are given as the source filed them.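 Rule for the calls: active = GFP response vs DMSO above 150% with enough events counted; inconclusive = fewer than 70 events counted for a yeast strain; inactive = the rest.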

The assay can be described thus: yeast MEP2-GFP fusion level changes, TOR pathway – flow cytometry, third cherry pick, S. cerevisiae, confirmation (AID 504321).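 Note: median per-cell GFP fluorescence by flow cytometry across all yeast cells; ratio of sample to DMSO median GFP so 100% equals the DMSO level.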 To be noted: S. cerevisiae MEP2-GFP strain, 3 h, at 10 µM, hits give high values. For orientation: In flow cytometry, cells or beads pass a laser one at a time.
`CNc1nc(N)c([N+](=O)[O-])c(Nc2ccccc2OC)n1`: the GFP response vs DMSO is 105% (inactive). For the molecule `Cc1cccc(Nc2cc(=O)[nH]c(=O)[nH]2)c1`, the GFP response vs DMSO is 108% (inactive). As for `Cc1ccc2c(Cl)cc(Cl)c(OCC(=O)O)c2n1`, the figure is 108% (inactive); as for `O=C(Nc1cccc(Cl)c1)ON=C1c2ccccc2-c2ccccc21`, 110% (inactive); as for `CCN(CC)C(=O)Oc1ccnc2cc(Cl)ccc12`, 110% (inactive). For the molecule `CCc1sc(C(=O)Nc2nc(-c3ccccn3)cs2)cc1C`, the GFP response vs DMSO was 114% (inactive).

In the case of `COc1ccc(OC)c(Nc2nc(NCCC(C)C)nc(N)c2[N+](=O)[O-])c1`, the GFP response vs DMSO is 108% (inactive).

`C/C(=C\C(=O)c1ccccc1)Nc1cccc(O)c1`: the GFP response vs DMSO was 110% (inactive). The value for `COc1ccc(Nc2nc(NN)nc(C)c2[N+](=O)[O-])cc1` was 101% (inactive); that for `CCCOCc1ccc(O)c2ncccc12` was 110% (inactive). Regarding `O=C(O)c1ccc(C=NNC(=O)c2cccc3ccccc23)cc1`, the GFP response vs DMSO is 103% (inactive). As for `CC1=CN2C(=N)/C(=C/c3ccc(C)o3)C(=O)N=C2S1`, the GFP response vs DMSO is 105% (inactive). As for `Cc1nc(Nc2ccc(Cl)cc2)c(C#N)c(=O)[nH]1`, the figure is 108% (inactive); as for `COCCCNc1nc(N)c([N+](=O)[O-])c(Nc2ccccc2OC)n1`, 110% (inactive). As for `CS(=O)(=O)Oc1ccc(Br)c2cccnc12`, the figure is 110% (inactive); as for `Cc1cccc(Nc2cc(=O)[nH]c(=O)[nH]2)c1C`, 114% (inactive). As for `NC(=O)COc1cccc2cccnc12`, the figure is 108% (inactive). As to `CSc1nc(S(C)(=O)=O)nc2[nH]c(=O)[nH]c12`, the GFP response vs DMSO is 110% (inactive). For the molecule `COc1ccc(NC(=O)O/N=C2/CCCc3ccc(OC)cc32)cc1`, the GFP response vs DMSO was 112% (inactive). As for `C/C(=N\NC(=O)c1ccccc1)c1ccccc1F`, the figure is 116% (inactive); as for `Cc1ccc(C(=O)/C=C/Nc2cccc(O)c2)cc1`, 116% (inactive). The value for `COCCNc1nc(N)c([N+](=O)[O-])c(Nc2ccc(F)cc2)n1` was 105% (inactive); that for `Oc1c(I)cc(Cl)c2cccnc12` was 181% (active); that for `CCc1c(C)nc2c(OC)cccc2c1Cl` was 110% (inactive). As for `COc1ccc(-c2cc(C(F)(F)F)nc(S(C)(=O)=O)n2)cc1OC`, the figure is 114% (inactive) and 121% (inactive); as for `O=C(Nc1ccc(-c2nc3ccccc3o2)cc1)c1cccnc1`, 103% (inactive). As for `CC(=O)CC(=O)Nc1ccc(C(N)=O)cc1`, the GFP response vs DMSO is 112% (inactive). The value for `CC1=CN2C(=N)/C(=C/c3ccco3)C(=O)N=C2S1` was 105% (inactive); that for `CC1=CN2C(=N)/C(=C/c3ccc([N+](=O)[O-])o3)C(=O)N=C2S1` was 5270% (active). As for `O=C(/C=C/Nc1cccc(O)c1)c1ccccc1`, the figure is 112% (inactive); as for `COc1ccc(NC(=O)ON=C2c3ccccc3-c3ccccc32)cc1`, 105% (inactive).

For `COc1cccc2c(=O)c(C(=O)O)c[nH]c12`, the GFP response vs DMSO is 116% (inactive). With `COc1cc(=O)n(C)c2c(O)cccc12`, the GFP response vs DMSO was 110% (inactive). The value for `COc1ccccc1-c1cc(C(F)(F)F)nc(S(C)(=O)=O)n1` was 142% (inactive); that for `COc1ccc(OC)c2c(C)cc(C)nc12` was 108% (inactive). For the molecule `CC(=O)Nc1ccc(-c2nc3cc(Cl)ccc3o2)cc1`, the GFP response vs DMSO was 108% (inactive). As for `O=c1cc(C(F)(F)F)[nH]c2c(OC(F)(F)F)cccc12`, the figure is 114% (inactive); as for `Cc1ccc(C)c(Nc2ncnc(N)c2[N+](=O)[O-])c1`, 108% (inactive). As for `Nc1nc(NCCOCCO)nc(Nc2cccc(F)c2)c1[N+](=O)[O-]`, the figure is 108% (inactive).
